Results: the supplement of paper PMC11732987, “Enantioselective OTUD7B fragment discovery through chemoproteomics screening and high-throughput optimisation” (Communications Chemistry, 2025)

Experiments:
Test in all cases: log2 ratio of Biotin-Ahx-Ub-VS probe labelling (fragment/DMSO); higher = less target engagement (more negative = stronger competition), active = hit call of the paper (q ≤ 0.05, log2 ratio ≤ -1)
Conditions in all cases: compound concentration: 200 uM; treatment time: 3 h
USP42 = molecular target: T1, USP42 (UniProt Q9H9J4)
T1 sequence (whole entry): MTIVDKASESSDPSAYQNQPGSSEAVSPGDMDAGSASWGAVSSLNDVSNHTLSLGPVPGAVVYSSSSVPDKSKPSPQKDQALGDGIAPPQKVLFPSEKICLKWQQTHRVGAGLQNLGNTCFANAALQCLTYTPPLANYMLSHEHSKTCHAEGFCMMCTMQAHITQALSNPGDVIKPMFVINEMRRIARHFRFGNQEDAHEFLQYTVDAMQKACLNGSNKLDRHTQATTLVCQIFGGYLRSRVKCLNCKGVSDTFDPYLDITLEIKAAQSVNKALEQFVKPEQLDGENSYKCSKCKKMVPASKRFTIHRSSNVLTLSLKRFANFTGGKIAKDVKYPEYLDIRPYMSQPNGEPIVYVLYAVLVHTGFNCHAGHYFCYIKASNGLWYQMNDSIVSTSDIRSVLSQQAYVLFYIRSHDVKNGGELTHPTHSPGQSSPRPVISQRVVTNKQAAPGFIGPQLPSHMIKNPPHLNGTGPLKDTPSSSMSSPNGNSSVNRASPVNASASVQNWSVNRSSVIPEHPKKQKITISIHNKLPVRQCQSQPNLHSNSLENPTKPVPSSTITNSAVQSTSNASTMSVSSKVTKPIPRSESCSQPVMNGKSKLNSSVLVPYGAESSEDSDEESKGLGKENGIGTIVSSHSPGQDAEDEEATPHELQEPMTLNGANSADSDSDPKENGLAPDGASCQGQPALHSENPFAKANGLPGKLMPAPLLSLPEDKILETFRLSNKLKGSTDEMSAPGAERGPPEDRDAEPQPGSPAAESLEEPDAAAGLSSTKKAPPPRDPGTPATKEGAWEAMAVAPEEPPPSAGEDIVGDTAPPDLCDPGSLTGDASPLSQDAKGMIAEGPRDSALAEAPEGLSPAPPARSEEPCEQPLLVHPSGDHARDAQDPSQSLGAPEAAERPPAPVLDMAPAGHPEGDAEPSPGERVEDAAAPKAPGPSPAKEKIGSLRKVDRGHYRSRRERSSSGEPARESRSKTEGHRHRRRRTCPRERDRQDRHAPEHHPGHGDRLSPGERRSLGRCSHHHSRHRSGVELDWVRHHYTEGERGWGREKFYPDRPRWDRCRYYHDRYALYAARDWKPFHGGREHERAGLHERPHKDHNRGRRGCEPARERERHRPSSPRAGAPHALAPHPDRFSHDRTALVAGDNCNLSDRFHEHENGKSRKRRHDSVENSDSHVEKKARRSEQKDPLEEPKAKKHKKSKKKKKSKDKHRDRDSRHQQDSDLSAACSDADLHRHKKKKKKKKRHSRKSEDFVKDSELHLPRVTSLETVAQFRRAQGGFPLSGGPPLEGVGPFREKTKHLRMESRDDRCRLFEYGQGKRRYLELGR
Outline: (§1)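 HEK293T lysate (495 µg per sample, in Tris/CHAPS/IGEPAL buffer with protease inhibitors) was treated in triplicate with fragment at 200 µM or with DMSO for 3 h. It was then treated with Biotin-Ahx-Ub-VS (0.5 µM final) for 1 h. Labelled DUBs were NeutrAvidin-enriched, digested with LysC and trypsin, and run by diaPASEF LC-MS/MS. Spectronaut label-free quantities were global-median-normalised. Values are average log2 ratios fragment/DMSO by unpaired t-test, using proteins with ≥2 unique peptides.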

USP46 = USP46 (UniProt P62068)
Sequence of USP46 (P62068 whole entry): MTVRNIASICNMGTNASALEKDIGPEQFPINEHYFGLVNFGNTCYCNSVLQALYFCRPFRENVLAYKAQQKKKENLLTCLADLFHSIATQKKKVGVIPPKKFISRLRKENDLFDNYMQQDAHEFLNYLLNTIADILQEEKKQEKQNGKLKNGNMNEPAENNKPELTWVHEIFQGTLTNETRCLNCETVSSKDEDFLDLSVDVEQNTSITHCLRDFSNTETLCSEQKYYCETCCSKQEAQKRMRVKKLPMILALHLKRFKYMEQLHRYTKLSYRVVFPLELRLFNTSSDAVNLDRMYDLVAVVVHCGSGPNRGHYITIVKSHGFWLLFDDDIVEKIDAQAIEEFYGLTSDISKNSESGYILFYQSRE
Outline: as §1

USP47 = molecular target: T2, USP47 (UniProt Q96K76)
T2 sequence (whole entry): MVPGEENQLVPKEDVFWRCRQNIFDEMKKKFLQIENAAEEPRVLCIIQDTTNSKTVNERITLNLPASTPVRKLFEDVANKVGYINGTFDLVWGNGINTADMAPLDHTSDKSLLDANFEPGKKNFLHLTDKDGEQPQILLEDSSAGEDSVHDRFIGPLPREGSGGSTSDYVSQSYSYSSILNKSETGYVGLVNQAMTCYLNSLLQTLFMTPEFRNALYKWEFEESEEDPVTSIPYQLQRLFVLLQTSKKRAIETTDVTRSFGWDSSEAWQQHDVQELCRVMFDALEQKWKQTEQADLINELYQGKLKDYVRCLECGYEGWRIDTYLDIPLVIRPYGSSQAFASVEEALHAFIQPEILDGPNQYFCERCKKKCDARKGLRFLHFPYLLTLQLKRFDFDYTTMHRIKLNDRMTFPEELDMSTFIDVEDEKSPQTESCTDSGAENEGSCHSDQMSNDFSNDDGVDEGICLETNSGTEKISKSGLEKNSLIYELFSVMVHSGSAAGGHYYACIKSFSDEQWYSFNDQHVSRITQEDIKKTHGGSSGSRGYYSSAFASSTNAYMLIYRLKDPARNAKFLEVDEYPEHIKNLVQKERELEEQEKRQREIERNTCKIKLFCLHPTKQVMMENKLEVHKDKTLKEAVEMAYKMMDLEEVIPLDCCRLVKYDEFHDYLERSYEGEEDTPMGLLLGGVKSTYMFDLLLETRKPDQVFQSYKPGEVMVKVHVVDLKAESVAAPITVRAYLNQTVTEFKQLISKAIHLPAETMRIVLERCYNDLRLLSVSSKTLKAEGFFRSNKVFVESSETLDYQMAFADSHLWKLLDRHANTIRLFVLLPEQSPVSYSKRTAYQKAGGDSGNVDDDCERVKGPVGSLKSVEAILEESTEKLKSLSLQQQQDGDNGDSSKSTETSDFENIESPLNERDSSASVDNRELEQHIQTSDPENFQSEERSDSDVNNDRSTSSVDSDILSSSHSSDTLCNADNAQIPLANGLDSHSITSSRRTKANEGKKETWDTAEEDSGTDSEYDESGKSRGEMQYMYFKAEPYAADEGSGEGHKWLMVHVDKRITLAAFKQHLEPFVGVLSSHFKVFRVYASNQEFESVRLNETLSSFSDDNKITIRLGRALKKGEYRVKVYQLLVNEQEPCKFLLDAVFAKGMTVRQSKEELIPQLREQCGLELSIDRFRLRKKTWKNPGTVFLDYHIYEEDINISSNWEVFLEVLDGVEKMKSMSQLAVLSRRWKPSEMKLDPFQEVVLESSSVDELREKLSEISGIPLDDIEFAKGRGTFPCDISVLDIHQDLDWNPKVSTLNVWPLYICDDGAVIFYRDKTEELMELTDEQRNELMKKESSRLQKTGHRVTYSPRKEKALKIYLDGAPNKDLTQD
Outline: as §1

USP48 = molecular target: T3, USP48 (UniProt Q86UV5)
T3 sequence (whole entry): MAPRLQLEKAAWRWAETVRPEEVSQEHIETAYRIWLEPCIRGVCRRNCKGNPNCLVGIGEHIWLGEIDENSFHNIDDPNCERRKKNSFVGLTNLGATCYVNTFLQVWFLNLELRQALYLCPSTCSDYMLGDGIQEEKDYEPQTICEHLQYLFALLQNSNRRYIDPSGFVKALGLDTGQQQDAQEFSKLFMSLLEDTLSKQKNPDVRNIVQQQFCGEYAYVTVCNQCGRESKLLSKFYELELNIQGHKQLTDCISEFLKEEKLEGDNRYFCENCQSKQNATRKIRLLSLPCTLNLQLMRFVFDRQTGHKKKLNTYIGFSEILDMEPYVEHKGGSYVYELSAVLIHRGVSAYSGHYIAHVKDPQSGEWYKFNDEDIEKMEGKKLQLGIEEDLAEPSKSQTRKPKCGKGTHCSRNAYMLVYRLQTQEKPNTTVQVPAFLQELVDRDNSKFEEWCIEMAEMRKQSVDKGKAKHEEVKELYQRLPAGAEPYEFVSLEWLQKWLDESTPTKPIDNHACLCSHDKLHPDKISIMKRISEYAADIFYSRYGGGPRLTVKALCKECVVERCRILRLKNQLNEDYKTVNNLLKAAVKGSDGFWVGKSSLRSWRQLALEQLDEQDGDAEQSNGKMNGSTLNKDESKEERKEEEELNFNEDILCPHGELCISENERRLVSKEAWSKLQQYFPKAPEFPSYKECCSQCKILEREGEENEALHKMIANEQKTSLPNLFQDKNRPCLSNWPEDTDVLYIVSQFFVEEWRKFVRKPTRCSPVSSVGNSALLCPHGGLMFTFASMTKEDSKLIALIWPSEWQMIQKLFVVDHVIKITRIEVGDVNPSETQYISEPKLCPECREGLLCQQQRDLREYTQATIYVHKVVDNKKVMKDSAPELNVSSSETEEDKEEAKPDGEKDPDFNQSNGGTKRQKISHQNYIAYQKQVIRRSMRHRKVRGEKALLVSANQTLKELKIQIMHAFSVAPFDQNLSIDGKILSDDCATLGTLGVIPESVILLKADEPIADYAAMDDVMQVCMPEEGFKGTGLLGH
Outline: as §1

USP5 = molecular target: T4, USP5 (UniProt P45974)
T4 sequence (whole entry): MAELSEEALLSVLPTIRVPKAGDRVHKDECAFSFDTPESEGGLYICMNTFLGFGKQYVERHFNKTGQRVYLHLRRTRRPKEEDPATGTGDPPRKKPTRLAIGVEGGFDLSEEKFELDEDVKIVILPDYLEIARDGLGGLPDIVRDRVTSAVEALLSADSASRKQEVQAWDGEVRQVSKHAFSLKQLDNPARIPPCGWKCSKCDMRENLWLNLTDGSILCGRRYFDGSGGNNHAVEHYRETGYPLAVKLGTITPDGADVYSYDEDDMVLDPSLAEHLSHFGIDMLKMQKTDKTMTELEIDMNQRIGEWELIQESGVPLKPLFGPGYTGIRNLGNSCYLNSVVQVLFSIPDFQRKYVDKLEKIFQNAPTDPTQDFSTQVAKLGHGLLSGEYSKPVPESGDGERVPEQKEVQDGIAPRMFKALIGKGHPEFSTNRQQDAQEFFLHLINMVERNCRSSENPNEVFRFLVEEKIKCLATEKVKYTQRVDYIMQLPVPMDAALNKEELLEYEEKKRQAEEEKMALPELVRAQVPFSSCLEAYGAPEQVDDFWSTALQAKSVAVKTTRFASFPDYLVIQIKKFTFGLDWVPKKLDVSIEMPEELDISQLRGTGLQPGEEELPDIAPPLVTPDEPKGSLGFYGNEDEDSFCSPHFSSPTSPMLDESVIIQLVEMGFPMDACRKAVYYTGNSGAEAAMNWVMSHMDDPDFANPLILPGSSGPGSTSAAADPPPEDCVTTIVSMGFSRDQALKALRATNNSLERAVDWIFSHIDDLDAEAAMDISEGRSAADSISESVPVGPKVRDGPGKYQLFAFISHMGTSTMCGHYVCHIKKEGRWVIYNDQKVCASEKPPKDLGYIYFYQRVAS
Outline: as §1

USP54 = USP54 (UniProt Q70EL1)
Sequence of USP54 (Q70EL1 whole entry): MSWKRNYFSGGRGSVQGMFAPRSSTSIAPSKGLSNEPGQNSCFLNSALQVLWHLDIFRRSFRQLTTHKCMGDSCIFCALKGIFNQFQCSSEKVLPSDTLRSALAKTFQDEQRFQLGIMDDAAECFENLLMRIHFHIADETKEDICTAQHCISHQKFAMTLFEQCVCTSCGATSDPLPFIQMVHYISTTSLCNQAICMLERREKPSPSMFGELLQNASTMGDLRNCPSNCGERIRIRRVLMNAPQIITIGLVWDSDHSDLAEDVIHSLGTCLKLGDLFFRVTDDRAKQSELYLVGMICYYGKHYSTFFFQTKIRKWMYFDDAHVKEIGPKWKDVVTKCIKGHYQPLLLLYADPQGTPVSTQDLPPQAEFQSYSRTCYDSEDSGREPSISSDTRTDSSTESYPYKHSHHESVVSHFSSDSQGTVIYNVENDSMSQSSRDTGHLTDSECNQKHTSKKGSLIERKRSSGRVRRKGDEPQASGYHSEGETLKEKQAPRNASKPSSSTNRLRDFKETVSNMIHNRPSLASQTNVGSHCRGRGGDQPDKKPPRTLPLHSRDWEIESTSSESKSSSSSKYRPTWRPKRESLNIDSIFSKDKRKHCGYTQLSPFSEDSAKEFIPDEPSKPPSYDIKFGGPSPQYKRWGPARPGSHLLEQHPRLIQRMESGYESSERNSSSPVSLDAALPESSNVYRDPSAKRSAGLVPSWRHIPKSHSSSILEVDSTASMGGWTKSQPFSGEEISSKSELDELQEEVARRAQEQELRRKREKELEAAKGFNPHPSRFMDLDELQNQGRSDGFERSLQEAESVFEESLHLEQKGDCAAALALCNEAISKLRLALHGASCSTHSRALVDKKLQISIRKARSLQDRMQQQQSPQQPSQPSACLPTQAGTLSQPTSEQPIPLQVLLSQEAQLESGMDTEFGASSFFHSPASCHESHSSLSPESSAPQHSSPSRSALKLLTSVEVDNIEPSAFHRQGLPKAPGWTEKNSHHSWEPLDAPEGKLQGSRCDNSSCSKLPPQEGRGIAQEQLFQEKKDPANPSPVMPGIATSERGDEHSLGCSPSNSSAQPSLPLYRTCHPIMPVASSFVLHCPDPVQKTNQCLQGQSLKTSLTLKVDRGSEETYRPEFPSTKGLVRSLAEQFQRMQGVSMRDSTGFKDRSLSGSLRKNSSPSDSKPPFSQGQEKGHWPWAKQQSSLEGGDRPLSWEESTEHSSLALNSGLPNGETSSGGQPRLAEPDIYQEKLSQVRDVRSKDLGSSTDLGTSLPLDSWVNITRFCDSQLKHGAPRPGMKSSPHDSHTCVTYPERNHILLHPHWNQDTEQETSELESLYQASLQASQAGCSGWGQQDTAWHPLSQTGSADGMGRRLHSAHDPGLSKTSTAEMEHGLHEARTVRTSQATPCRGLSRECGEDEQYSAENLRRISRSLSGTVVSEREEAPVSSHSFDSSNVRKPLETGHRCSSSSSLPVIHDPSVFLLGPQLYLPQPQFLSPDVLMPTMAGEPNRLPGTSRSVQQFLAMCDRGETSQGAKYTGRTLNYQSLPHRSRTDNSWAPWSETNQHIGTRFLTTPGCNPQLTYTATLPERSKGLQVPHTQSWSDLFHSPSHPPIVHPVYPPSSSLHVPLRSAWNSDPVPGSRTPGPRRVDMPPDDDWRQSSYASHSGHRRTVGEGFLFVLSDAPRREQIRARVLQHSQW
Outline: as §1

USP7 = USP7 (UniProt Q93009)
Sequence of USP7 (Q93009 whole entry, looked up): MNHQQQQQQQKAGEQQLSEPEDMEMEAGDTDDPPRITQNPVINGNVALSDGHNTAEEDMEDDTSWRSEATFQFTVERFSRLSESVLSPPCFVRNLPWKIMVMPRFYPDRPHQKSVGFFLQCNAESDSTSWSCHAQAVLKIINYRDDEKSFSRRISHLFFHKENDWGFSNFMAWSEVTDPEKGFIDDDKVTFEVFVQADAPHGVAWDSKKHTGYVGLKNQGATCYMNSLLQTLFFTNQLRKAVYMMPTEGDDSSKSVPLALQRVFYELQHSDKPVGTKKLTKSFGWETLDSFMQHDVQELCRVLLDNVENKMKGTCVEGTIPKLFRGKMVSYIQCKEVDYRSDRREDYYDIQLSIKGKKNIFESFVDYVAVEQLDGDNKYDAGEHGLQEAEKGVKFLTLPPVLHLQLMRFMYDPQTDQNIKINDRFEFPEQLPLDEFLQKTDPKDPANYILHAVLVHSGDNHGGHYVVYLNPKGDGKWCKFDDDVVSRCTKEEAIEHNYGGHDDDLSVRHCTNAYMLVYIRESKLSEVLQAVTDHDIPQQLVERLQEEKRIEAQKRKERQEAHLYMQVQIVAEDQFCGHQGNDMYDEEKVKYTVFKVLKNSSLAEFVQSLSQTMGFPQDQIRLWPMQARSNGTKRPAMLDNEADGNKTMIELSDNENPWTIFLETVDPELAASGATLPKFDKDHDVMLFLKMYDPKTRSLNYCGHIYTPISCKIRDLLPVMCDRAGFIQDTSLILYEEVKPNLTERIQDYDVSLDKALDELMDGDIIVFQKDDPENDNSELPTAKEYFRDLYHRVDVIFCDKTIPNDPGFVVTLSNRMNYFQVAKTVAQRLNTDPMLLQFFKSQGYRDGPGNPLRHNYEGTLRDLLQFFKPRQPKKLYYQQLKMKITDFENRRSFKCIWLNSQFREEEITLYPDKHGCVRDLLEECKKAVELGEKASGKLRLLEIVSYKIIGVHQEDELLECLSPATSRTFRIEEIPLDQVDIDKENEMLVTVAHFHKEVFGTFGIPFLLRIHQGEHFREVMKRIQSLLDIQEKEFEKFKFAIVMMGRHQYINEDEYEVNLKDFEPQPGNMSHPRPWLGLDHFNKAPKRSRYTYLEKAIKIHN
Outline: as §1

USP8 = molecular target: T5, USP8 (UniProt P40818)
T5 sequence (whole entry): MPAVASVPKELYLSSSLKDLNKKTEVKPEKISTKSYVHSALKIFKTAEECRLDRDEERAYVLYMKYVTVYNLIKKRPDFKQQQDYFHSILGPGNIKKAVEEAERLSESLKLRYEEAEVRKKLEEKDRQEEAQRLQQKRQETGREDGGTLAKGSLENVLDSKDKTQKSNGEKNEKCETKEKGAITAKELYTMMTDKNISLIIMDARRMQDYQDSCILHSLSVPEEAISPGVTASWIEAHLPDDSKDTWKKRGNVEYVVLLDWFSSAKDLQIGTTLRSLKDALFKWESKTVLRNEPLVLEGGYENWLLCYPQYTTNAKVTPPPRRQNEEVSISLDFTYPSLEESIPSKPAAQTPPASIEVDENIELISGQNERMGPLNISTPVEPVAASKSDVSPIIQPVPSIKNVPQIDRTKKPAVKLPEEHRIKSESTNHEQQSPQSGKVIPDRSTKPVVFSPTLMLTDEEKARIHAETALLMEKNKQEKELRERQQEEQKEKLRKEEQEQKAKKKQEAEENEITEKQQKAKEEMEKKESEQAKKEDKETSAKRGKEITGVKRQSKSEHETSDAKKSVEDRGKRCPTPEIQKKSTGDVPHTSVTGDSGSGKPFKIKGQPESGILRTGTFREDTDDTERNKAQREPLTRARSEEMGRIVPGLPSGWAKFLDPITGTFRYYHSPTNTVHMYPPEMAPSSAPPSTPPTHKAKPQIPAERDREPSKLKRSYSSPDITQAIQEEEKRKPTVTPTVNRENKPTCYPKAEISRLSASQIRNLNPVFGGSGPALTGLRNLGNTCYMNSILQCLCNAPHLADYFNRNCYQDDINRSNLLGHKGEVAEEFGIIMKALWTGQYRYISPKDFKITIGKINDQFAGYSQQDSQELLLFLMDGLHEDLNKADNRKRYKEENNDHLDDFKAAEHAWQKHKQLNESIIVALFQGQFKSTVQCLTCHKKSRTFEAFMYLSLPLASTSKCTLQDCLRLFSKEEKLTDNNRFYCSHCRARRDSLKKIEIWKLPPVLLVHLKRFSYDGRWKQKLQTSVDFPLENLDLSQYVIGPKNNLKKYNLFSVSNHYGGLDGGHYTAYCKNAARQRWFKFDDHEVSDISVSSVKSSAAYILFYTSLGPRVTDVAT
Outline: as §1

Measured: log2 ratio of Biotin-Ahx-Ub-VS probe labelling

Cn1cc(CN(Cc2ccc(Cl)cc2)C(=O)CCl)cn1
inactive: USP42 0.553 | USP46 -0.635 | USP48 -0.598 | USP5 0.00584 | USP54 -0.648 | USP8 0.0316
active: USP47 -1.45 | USP7 -3.08
